One sequence from PMC7862700, “An all-to-all approach to the identification of sequence-specific readers for epigenetic DNA modifications on cytosine” can be followed below.

What all share (assay): DAPPL (digital affinity profiling via proximity ligation, sequencing); 10 mM Tris-HCl pH 7.5, 50 mM NaCl, 1 mM DTT, 4% glycerol, room temperature, 30 min; GST-TFs on glutathione beads, 16-mer random dsDNA library, 0.1% formaldehyde crosslink after washing; high values mean tight binding
For test [1], the target named is T1, FEV (Homo sapiens, UniProt Q99581 1-238).
T1 sequence: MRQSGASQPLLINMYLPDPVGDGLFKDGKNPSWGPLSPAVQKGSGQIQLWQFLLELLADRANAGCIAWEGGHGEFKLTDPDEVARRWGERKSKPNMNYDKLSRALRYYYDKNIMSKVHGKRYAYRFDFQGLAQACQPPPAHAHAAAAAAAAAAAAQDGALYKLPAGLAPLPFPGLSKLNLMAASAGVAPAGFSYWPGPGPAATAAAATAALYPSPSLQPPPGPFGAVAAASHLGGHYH
As to conditions: protein: recombinant; tags: N-terminal GST; dsDNA, one strand shown. A digest of the protocol:
(§1)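 Binding signal is each hexamer's read frequency for a factor divided by its frequency in the tag-only sample. The factors were GST-fused human transcription factors from yeast, captured on glutathione beads, DNA-barcoded and pooled with that sample. Pools were incubated with 200 nmole of a random double-stranded 16-mer DNA library in Tris/NaCl/DTT/glycerol buffer at room temperature for 30 min, then washed, crosslinked with 0.1% formaldehyde, proximity-ligated with BsaI/T4 ligase (1 h, 37 °C), PCR-amplified and sequenced on an Illumina NextSeq500.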

In test [2] the target is ETV5 (Homo sapiens, UniProt P41161 1-510). Particulars: protein: recombinant; tags: N-terminal GST; dsDNA, one strand shown. The essentials: as §1
Chain of ETV5 (P41161 whole entry): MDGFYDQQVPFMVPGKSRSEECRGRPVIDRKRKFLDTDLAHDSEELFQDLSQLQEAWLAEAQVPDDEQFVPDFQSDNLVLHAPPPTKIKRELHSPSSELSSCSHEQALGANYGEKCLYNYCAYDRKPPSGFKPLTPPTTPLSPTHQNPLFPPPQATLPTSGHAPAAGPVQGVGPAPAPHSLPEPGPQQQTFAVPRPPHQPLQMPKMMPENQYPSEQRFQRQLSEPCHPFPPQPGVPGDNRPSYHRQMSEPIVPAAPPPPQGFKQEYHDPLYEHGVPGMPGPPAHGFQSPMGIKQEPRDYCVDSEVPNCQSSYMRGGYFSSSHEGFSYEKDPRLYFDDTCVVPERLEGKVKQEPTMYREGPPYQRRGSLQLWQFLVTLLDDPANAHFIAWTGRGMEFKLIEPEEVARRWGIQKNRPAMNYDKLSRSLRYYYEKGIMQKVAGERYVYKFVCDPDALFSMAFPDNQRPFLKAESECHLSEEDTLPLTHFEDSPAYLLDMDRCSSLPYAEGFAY
For test [3], the target named is HSF1 (Homo sapiens, UniProt Q00613 1-529). As to conditions: protein: recombinant; tags: N-terminal GST; chain copies: 3; dsDNA, one strand shown. A digest of the protocol:
as §1

The target in test [4] is T2, SPIC (Homo sapiens, UniProt Q8N5J4 1-248).
T2 sequence: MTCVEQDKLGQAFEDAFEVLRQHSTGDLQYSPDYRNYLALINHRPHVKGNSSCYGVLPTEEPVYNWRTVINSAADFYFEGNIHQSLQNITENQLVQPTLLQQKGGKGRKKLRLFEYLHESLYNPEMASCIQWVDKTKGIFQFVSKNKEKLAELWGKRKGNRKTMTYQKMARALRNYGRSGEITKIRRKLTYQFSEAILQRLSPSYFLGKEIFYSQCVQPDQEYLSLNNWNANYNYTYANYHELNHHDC
As to conditions: protein: recombinant; tags: N-terminal GST; dsDNA, one strand shown. The essentials: as §1

Test [5] concerns the target ELF4 (Homo sapiens, UniProt Q99607 1-663). As to conditions: protein: recombinant; tags: N-terminal GST; dsDNA, one strand shown. The essentials: as §1
In test [6] the target is T3, ELK4 (Homo sapiens, UniProt P28324-2 1-405).
T3 sequence: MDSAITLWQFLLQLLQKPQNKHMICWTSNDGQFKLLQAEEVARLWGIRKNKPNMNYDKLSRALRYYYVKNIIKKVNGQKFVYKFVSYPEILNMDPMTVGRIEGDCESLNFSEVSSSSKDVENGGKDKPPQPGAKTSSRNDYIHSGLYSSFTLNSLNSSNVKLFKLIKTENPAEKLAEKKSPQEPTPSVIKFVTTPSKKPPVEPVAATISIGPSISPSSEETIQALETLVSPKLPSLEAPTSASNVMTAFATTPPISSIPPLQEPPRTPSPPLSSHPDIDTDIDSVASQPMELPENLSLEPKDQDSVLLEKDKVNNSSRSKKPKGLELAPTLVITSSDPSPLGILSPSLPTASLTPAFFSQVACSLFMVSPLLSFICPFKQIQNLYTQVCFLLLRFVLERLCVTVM
Particulars: protein: recombinant; tags: N-terminal GST; dsDNA, one strand shown. The essentials: as §1

Test [7] deals with T4, ETV2 (Homo sapiens, UniProt O00321 1-342).
T4 sequence: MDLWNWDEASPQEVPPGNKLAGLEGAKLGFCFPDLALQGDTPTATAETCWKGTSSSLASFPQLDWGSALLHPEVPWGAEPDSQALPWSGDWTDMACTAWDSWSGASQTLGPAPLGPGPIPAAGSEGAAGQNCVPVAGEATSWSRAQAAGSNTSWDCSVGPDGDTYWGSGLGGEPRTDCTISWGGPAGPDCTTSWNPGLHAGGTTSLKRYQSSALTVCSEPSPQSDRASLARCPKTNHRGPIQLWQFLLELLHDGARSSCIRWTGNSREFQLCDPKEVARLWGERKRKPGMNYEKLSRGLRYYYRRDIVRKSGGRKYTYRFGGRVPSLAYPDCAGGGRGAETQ
As to conditions: protein: recombinant; tags: N-terminal GST; dsDNA, one strand shown. The essentials:
as §1

In test [8] the target is T5, ELF3 (Homo sapiens, UniProt P78545 1-371).
T5 sequence: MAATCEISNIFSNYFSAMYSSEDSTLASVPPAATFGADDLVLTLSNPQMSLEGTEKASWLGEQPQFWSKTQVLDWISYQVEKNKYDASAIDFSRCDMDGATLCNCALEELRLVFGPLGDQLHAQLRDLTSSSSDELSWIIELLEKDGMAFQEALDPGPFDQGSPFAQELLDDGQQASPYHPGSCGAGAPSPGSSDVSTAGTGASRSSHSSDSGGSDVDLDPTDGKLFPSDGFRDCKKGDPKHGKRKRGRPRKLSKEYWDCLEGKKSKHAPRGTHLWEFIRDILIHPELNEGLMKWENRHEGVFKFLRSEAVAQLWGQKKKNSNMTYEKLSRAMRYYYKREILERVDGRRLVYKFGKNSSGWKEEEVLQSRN
Particulars: protein: recombinant; tags: N-terminal GST; dsDNA, one strand shown. The essentials:
as §1

Test [9] has as its target CRX (Homo sapiens, UniProt O43186 1-299). Particulars: protein: recombinant; tags: N-terminal GST; dsDNA, one strand shown. The essentials:
as §1

Test [10] addresses ETV1 (Homo sapiens, UniProt P50549 1-477). As to conditions: protein: recombinant; tags: N-terminal GST; dsDNA, one strand shown. The essentials:
as §1

The target of test [11] is T6, ERF (Homo sapiens, UniProt P50548 1-548).
T6 sequence: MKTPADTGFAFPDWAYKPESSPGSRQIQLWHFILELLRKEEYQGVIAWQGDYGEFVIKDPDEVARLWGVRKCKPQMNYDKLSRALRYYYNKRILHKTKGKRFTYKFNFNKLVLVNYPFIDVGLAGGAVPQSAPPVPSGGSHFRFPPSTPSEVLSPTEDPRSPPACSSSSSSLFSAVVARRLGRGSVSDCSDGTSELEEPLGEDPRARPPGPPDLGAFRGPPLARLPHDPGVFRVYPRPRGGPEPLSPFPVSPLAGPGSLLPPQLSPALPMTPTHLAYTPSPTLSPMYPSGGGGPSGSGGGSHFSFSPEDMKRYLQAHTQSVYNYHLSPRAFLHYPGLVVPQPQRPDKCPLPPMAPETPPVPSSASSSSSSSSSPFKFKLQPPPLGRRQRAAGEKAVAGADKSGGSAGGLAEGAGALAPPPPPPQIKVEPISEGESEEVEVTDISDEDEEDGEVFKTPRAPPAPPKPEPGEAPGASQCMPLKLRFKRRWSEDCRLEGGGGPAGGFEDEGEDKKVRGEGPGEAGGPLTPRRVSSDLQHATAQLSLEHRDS
As to conditions: protein: recombinant; tags: N-terminal GST; dsDNA, one strand shown. A digest of the protocol:
as §1

The target of test [12] is T7, ETV3L (Homo sapiens, UniProt Q6ZN32 1-361).
T7 sequence: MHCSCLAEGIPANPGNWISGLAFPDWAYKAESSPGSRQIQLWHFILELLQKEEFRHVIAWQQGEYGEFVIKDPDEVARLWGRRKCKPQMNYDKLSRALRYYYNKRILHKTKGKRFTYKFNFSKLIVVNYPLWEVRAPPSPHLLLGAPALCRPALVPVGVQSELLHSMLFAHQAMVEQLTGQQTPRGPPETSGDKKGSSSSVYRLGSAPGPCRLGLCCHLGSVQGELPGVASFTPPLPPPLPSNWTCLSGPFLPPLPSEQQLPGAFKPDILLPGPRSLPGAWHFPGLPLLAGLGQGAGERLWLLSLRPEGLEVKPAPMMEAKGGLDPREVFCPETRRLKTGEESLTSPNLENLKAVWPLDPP
Particulars: protein: recombinant; tags: N-terminal GST; dsDNA, one strand shown. A digest of the protocol:
as §1

Test [13] concerns the target T8, ETS2 (Homo sapiens, UniProt P15036 1-469).
T8 sequence: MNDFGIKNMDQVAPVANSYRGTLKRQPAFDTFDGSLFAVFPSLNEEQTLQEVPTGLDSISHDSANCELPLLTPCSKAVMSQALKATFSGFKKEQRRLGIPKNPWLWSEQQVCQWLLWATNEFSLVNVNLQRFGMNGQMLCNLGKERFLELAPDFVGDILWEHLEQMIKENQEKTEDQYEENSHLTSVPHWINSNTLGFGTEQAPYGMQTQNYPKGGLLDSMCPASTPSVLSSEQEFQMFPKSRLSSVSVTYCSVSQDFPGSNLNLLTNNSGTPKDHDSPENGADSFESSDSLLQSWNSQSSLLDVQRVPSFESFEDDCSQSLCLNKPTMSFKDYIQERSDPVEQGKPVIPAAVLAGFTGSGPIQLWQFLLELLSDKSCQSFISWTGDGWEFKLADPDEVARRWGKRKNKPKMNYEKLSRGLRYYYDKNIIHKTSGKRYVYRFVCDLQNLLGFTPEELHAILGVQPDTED
As to conditions: protein: recombinant; tags: N-terminal GST; dsDNA, one strand shown. A digest of the protocol:
as §1

Test [14] deals with T9, SPDEF (Homo sapiens, UniProt O95238 1-335).
T9 sequence: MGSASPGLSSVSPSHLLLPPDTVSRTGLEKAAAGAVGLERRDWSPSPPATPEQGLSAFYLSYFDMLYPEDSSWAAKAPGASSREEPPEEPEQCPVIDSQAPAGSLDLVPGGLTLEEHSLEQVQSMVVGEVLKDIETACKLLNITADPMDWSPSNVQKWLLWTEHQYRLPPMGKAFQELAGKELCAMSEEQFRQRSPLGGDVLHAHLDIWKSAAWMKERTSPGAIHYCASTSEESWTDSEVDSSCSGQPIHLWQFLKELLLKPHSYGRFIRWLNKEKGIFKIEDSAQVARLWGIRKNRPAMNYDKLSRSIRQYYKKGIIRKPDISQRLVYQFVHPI
As to conditions: protein: recombinant; tags: N-terminal GST; dsDNA, one strand shown. A digest of the protocol:
as §1

Test [15] deals with T10, ETV7 (Homo sapiens, UniProt Q9Y603 1-341).
T10 sequence: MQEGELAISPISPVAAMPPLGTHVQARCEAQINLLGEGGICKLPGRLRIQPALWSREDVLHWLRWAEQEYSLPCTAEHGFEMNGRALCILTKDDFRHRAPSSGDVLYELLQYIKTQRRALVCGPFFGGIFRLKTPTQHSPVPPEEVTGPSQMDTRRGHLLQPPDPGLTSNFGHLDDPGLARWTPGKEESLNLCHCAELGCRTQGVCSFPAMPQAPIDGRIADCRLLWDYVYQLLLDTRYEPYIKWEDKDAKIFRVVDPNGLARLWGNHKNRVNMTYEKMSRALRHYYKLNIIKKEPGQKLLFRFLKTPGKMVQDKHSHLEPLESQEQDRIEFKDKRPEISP
As to conditions: protein: recombinant; tags: N-terminal GST; dsDNA, one strand shown. A digest of the protocol:
as §1

Test [16] has as its target T11, ELF5 (Homo sapiens, UniProt Q9UKW6-2 1-255).
T11 sequence: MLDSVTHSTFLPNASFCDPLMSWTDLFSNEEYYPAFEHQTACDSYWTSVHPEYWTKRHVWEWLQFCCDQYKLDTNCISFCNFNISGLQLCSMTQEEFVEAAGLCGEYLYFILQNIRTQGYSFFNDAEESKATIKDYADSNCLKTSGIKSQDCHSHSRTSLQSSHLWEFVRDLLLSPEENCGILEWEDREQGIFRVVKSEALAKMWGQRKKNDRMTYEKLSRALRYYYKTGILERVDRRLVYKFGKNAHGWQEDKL
Particulars: protein: recombinant; tags: N-terminal GST; dsDNA, one strand shown. A digest of the protocol:
as §1

Test [17] deals with T12, ETV3 (Homo sapiens, UniProt P41162-2 1-143).
T12 sequence: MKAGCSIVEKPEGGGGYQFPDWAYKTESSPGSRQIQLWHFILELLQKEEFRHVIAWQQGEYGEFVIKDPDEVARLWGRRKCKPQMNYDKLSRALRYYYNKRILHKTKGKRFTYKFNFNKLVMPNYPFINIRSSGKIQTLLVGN
As to conditions: protein: recombinant; tags: N-terminal GST; dsDNA, one strand shown. The essentials:
as §1

Test [18] addresses ETV6 (Homo sapiens, UniProt P41212 1-452). As to conditions: protein: recombinant; tags: N-terminal GST; dsDNA, one strand shown. A digest of the protocol:
as §1

Chain of CRX (O43186 whole entry): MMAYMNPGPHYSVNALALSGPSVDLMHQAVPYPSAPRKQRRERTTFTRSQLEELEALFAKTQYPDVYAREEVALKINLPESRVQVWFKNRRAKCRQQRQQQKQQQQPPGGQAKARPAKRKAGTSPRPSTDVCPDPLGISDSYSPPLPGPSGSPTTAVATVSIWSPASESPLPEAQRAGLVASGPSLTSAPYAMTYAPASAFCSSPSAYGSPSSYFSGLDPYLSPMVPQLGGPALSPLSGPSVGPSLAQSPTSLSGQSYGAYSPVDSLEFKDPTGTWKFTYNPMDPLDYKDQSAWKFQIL
Chain of ELF4 (Q99607 whole entry): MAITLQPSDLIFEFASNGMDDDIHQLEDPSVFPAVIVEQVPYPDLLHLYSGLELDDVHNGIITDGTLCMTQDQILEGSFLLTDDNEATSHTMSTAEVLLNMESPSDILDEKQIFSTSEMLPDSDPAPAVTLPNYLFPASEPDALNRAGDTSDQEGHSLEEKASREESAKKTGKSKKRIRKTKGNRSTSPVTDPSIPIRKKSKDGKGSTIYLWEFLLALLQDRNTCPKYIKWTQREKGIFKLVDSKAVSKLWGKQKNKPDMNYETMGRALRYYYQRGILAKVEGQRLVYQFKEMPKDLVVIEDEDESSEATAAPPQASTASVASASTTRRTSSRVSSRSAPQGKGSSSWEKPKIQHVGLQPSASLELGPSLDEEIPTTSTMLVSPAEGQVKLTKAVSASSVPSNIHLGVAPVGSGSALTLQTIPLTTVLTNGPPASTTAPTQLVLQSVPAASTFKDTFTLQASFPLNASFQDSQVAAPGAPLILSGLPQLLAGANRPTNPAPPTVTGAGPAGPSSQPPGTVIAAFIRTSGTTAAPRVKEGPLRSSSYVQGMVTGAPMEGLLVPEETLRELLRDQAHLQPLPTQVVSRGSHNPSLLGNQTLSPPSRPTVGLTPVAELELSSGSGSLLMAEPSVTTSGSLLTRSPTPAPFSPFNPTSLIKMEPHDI
Chain of ETV6 (P41212 whole entry): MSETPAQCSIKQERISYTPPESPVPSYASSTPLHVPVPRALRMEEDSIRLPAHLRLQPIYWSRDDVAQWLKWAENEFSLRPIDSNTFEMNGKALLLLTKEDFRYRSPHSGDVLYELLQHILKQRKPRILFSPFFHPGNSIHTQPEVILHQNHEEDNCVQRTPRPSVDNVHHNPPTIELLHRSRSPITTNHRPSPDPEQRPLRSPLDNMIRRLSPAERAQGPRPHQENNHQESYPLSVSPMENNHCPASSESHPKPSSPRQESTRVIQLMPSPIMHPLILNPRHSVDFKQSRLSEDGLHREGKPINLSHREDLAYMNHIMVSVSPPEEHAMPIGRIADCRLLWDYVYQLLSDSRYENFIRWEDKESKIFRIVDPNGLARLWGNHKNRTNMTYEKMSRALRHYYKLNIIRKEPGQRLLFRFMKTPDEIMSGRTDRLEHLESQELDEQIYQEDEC
Chain of ETV1 (P50549 whole entry): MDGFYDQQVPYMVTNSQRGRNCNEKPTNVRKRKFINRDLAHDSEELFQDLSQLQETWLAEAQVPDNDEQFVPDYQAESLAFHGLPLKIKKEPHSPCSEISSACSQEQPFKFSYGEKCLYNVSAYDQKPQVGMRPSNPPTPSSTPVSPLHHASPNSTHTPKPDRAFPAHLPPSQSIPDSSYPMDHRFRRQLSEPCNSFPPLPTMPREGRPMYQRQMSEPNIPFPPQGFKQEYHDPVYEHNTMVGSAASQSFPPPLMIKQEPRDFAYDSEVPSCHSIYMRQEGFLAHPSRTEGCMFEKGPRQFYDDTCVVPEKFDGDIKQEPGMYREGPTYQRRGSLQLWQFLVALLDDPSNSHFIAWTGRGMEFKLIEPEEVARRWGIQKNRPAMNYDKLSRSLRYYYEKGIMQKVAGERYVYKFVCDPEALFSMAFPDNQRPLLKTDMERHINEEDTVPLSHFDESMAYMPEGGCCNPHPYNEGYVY
Chain of HSF1 (Q00613 whole entry): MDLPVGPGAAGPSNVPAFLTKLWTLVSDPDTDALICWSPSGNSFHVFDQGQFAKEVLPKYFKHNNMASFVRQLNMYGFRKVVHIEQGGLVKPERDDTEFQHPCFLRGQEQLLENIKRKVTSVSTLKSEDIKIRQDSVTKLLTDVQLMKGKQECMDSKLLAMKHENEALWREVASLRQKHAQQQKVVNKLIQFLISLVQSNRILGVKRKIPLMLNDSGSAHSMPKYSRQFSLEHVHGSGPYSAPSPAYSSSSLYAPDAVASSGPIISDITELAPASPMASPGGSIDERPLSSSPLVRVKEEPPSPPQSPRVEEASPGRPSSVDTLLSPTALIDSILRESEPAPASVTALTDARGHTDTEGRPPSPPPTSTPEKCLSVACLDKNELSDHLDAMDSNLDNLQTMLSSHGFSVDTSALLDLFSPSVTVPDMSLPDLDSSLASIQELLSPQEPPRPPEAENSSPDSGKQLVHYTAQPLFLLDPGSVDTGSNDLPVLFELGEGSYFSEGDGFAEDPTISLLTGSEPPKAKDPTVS

ATTCGT: the binding signal in test [1] was 1.12 fold enrichment (6-mer frequency, TF over GST control); in test [2], 1.19 fold enrichment (6-mer frequency, TF over GST control); in test [3] it was 1.27 fold enrichment (6-mer frequency, TF over GST control); in test [4], 1.25 fold enrichment (6-mer frequency, TF over GST control); in test [5], 1.24 fold enrichment (6-mer frequency, TF over GST control); in test [6], 1.11 fold enrichment (6-mer frequency, TF over GST control). In addition, the binding signal in test [7] is 1.16 fold enrichment (6-mer frequency, TF over GST control); in test [8], 1.37 fold enrichment (6-mer frequency, TF over GST control); in [9] it was 1.28 fold enrichment (6-mer frequency, TF over GST control); in test [10], 1.14 fold enrichment (6-mer frequency, TF over GST control); in test [11] it was 1.22 fold enrichment (6-mer frequency, TF over GST control); in test [12] it was 1.16 fold enrichment (6-mer frequency, TF over GST control). Moreover, the binding signal is 1.26 fold enrichment (6-mer frequency, TF over GST control) in test [13]; 1.18 fold enrichment (6-mer frequency, TF over GST control) in test [14]; 1.34 fold enrichment (6-mer frequency, TF over GST control) in test [15]; 1.11 fold enrichment (6-mer frequency, TF over GST control) in [16]; 1.28 fold enrichment (6-mer frequency, TF over GST control) in test [17]; 1.11 fold enrichment (6-mer frequency, TF over GST control) in [18].
